Assay outcomes (PubChem)
The list is not random: actives were taken first. Their share in the collection is about 0.99%.
FEN1 inhibitor – human FEN1 inhibition | P39748 | Recombinant FEN1 flap cleavage, fluorescence, 15 min | Potency, µM (series often up to 114 µM), for the others: at the top dose activity change, negative = inhibition, actives largely listed as inhibitors | 0.35% of 390,000 active; further: nearly all actives have a fitted effect of over 65% in size
Target sequence (P39748 whole entry, looked up): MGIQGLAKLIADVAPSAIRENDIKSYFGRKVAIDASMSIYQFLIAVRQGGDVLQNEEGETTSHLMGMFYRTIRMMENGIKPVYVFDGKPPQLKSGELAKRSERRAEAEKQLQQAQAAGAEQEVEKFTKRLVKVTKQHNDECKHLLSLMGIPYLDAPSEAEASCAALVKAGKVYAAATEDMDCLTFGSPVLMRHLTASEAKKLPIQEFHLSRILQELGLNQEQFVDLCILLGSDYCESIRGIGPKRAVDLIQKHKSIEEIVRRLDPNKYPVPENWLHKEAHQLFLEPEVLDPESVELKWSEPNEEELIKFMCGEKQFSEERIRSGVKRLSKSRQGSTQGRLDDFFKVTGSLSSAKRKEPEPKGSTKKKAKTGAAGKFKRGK
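Steps: FEN1 (10 nM) dispensed; compound added by pin tool; 15 min at room temperature; substrate added to 50 nM final; reads at 0 min and 15 min; data normalized and fitted (four-parameter Hill).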
BLM inh – inhibitors of human Bloom syndrome helicase BLM; Potency, µM (doses to about 56.1 µM), for the others: at the top dose activity change, negative = inhibition, most hits filed as inhibitors; AID 2528; P54132; 0.2% of 350,000 active; recombinant BLM DNA unwinding, fluorescence dequenching;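 further: plate controls were vehicle for no effect and no enzyme for full effect; nearly all actives have a fitted effect of over 35% in size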
RECQ1 inh-1 – RECQ1 (human) helicase inhibition; P46063; RECQ1 DNA unwinding, red fluorescence kinetic read; Potency, µM (titrated, usually from 57.3 µM), without a hit: at the top dose activity, negative = inhibition, hits mostly inhibitors; 0.54% of 240,000 active; AID 2549;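 further: plate controls were vehicle for no effect and no enzyme for full effect; nearly all actives have a fitted effect of over 30% in size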
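RECQ1T1 50 nM; forked duplex (20 bp + 30-nt ss tails) 200 nM, ATP 2 mM final; pH 8.0, 2 mM MgCl2, 2.5 ug/ml poly(dI-dC); 15 min compound preincubation; discontinuous kinetic read over 2 h at RT.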
L3MBTL1 inh – L3MBTL1 (human) inhibition | Q9Y468 | AlphaScreen L3MBTL1–H3K9me1 peptide binding | Potency, µM (highest dose often 57.1 µM), inactives show top-dose activity, negative = inhibition, most hits filed as inhibitors | 0.66% of 230,000 active | AID 485360; further: nearly all actives have a fitted effect of over 60% in size
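AlphaScreen proximity signal between nickel-chelate acceptor and streptavidin donor beads (final 10 ug/mL) reports binding of 50 nM L3MBTL1 to 75 nM biotin-H3 K9me1 peptide; complex incubated with compounds 30 min at room temperature; cefsulodin titration as control.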
WRN inhibitor – inhibitors of human WRN helicase. WRN helicase unwinding, fluorescent forked duplex, kinetic. Q14191. Potency, µM (highest dose often 114 µM), inactives show at the top dose activity change, negative = inhibition, most hits filed as inhibitors. AID 651768. 0.46% of 360,000 active; further: nearly all actives have a fitted effect of over 55% in size
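Enzyme (20 nM final) and test compound sit together 15 min at room temperature before substrate addition. Substrate is a single-forked duplex oligonucleotide (100 nM) labelled with fluorophore and quencher, with 2 mM ATP; helicase unwinding raises red fluorescence, read kinetically.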
RECQ1 conf – confirmation of human RECQ1 helicase inhibitors. shares compounds with RECQ1 inh-1. RECQ1 helicase DNA unwinding, fluorescence. Potency, µM (highest dose often 229 µM), inactives show at the highest dose activity change, negative = inhibition, hits mostly inhibitors. 28% of 610 active. AID 2708; further: nearly all actives have a fitted effect of over 45% in size
ADP FP counter – ADP displacement flagged in RECQ1 inhibitor counter-screen; ADP fluorescence polarization displacement counterscreen; shares compounds with RECQ1 inh-1; Potency, µM (top dose mostly 228 µM), for the others: at the highest dose activity change, negative = inhibition, most hits filed as inhibitors; 27% of 530 active; further: nearly all actives have a fitted effect of over 45% in size
RECQ1 inh-2 – blocks human RECQ1 DNA unwinding | Potency, µM (doses to about 119 µM), for inactives: top-dose activity, negative = inhibition, actives largely listed as inhibitors | recombinant RECQ1 DNA unwinding, red fluorescence | 15% of 1,100 active | shares compounds with RECQ1 inh-1; further: nearly all actives have a fitted effect of over 50% in size
* = called active by the depositor; i = inactive; ? = inconclusive; / = no result shown; [ ] = remark or other dose. The call rests on the fitted dose curve; in most records, active means well fitted curve in the direction sought with a large enough effect; inconclusive means small, poorly fitted or top-dose-only effect, or another doubt; inactive means no such curve, though single readings can be large; an effect the other way counts as inactive or inconclusive. Unless noted, on the % scale 0 is the no-effect control and ±100 the full control effect; potency means the concentration at half of the fitted maximal effect.

SMILES | FEN1 inhibitor | BLM inh | RECQ1 inh-1 | L3MBTL1 inh | WRN inhibitor | RECQ1 inh-2 | others
COC(=O)c1sc2ccccc2c1NC(=O)c1ccc(S(=O)(=O)N2CCCCC2C)cc1 (centres undefined) | -10.3% | -4.4% | 5.2% | 10.8% | -1.1% | / | RECQ1 conf=4.4%;ADP FP counter=-5.2%
COc1ccc(C(=O)Nc2cccnc2)cc1 | -9.4% | 0.4% | -5.7% | / | -0.7% | / | RECQ1 conf=6.3%;ADP FP counter=?
CCOC(=O)c1ccc(N2C(=O)c3n[nH]c(-c4ccco4)c3C2c2ccc([N+](=O)[O-])cc2)cc1 (centres undefined) | 1.4% | -10.5% | ? | -30.9% | -4.2% | -18.6%
COc1cc(/C=C(/C#N)C(=O)Nc2ccccc2)c(Br)cc1OCc1ccc(C(=O)O)cc1 | -19.5% | 1.0% | -1.0% | / | ? | /
Cc1ccc(NC(=O)c2ncn(-c3ccccc3)n2)c(Cl)c1 | 0.3% | -4.9% | / | / | / | /
COCCNC(=O)c1onc(CSc2cc(C)cc(C)c2)c1C(=O)O | 20.9% | -2.5% | i | 7.2% | -1.3% | / | RECQ1 conf=-0.2%;ADP FP counter=1.0%
Cc1cccc(N2CCN(C(=O)Cc3ccc(-n4c(=O)[nH]c5ccsc5c4=O)cc3)CC2C)c1 (centres undefined) | -1.7% | 2.1% | -7.5% | 1.1% | -5.5% | / | RECQ1 conf=-3.6%;ADP FP counter=3.0%
COc1cc(/C=C2/C(=N)N3C(=NC2=O)SN=C3S(C)(=O)=O)ccc1OS(=O)(=O)c1ccc(C)cc1 | -20.4% | -11.3% | / | / | ? | /
O=c1c2ccccc2c(-c2ccc(O)cc2)nn1-c1cccc(C(F)(F)F)c1 | -9.7% | -11.4% | -6.6% | 2.2% | -15.0% | /
Cc1c(C(=O)N2CCCCCC2)c(S(=O)(=O)NCc2ccc(Br)cc2)c(C)n1C | 9.8% | -2.0% | / | / | / | /
O=C(O)CCCC(=O)N1CCc2cc(S(=O)(=O)NCc3ccc(F)cc3)ccc21 | -4.0% | -13.5% | -7.9% | / | 2.3% | / | RECQ1 conf=11.7%;ADP FP counter=6.5%
CCCC(=O)NC(c1cccs1)c1cc([N+](=O)[O-])c2cccnc2c1O (centres undefined) | -16.2% | -26.2% | -20.2% | ? | ? | /
O=C1c2c(O)cc(O)cc2OC(c2ccc(O)c(O)c2)C1O (centres undefined) | / | -1.4% | -4.9% | / | / | /
COc1ccc(N(CC(=O)N2c3ccccc3CC2C)S(=O)(=O)c2c(C)noc2C)cc1 (centres undefined) | -23.6% | -15.1% | ? | -8.6% | -2.5% | -17.8%
Cc1cccc(N(C(=O)c2ccc(Cl)cc2)C2CS(=O)(=O)CC2OC(=O)c2ccc(Cl)cc2)c1 (centres undefined) | -11.4% | -7.2% | ? | -3.2% | -12.7% | -11.3%
COc1ccc(S(=O)(=O)N(C)CC(=O)Nc2ccc(F)cc2)cc1 | 1.4% | 5.7% | -5.7% | / | -8.8% | /
CC(C)(C)OC(=O)NCCC(=O)N/N=C/c1cccc2nccnc12 | 12.9% | 0.3% | -4.8% | -1.8% | -17.5% | /
CCOc1ccc(C(=O)Nc2cc(-c3nc4ccccc4[nH]3)ccc2C)cc1[N+](=O)[O-] | -11.9% | -10.5% | -18.7% | -5.9% | -10.9% | /
Cc1nn(-c2ccc(N3CCCC3)nn2)c(C)c1CCC(=O)NCc1ccc(OC(C)C)cc1 | 3.0% | 1.3% | / | / | / | /
COc1cccc(C2c3c(C)nn(-c4ccc([N+](=O)[O-])cc4)c3N=C3C(=O)Nc4ccccc4N32)c1 (centres undefined) | -6.2% | -1.0% | ? | -18.6% | 1.4% | -11.7%
Cc1c(C(=O)NCc2ccc3c(c2)cc(C)n3C)cccc1[N+](=O)[O-] | -9.8% | -5.7% | ? | -6.0% | -24.5% | -9.0%
COC(=O)c1ccccc1NC(=O)c1nn(-c2ccc(OC)cc2)c(=O)c2c1c1ccccc1n2C | -8.8% | -12.4% | / | / | / | /
C=CCn1c(=O)/c(=C/c2ccc(C)o2)s/c1=C(/C#N)C(=O)c1ccccc1 | -5.4% | -15.6% | 31.6µM* | ? | -3.2% | ?
